Measurements published in PubChem BioAssay AID1159580 (chemical genetic matrix, 2015).
Several values for one entry are separate records, joined by “and”; a condition that tells them apart may be missing. Identical values can stand only once. In all, about 5,500 compounds went through this assay and about 2,000 (36%) were called active. Roughly 18% stayed inconclusive and do not appear here. Rule as the data show it: active = normalized growth mostly below about 0.91 (no sharp cut-off); inconclusive = no clear call, values can overlap the other calls; inactive = mostly above about 0.92. The list shows a part of the results.

Assay: chemical genetic growth profiling, strain panel (AID 1159580);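 also: tested at 20 µM; growth read once vehicle control cultures reached saturation at 30 °C; 1 = growth at the plate median or of vehicle wells; lower values mean less growth of the strain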
Conditions: S. cerevisiae deletion strains, growth OD

Measured: normalized growth

COc1cc2c(cc1OC)[C@@H]1C(=O)c3ccc(OC)c(CC=C(C)C)c3O[C@@H]1CO2
inactive: locus YAL013W, strain DEP1, stronger effect = lower value 1.03 | locus YAL021C, strain ccr4, stronger effect = lower value 1.06 | locus YAL026C, strain drs2, stronger effect = lower value 1.04 | locus YAL030W, strain snc1, stronger effect = lower value 1.02 | locus YBL061C, strain skt5, stronger effect = lower value 1.02 | locus YBR009C, strain hhf1, stronger effect = lower value 1.01 | locus YBR021W, strain FUR4, stronger effect = lower value 1.03 | locus YBR023C, strain chs3, stronger effect = lower value 1.02 | locus YBR171W, strain sec66, stronger effect = lower value 1.05 | locus YBR229C, strain ROT2, stronger effect = lower value 1.02 | locus YBR231C, strain swc5, stronger effect = lower value 1.05 | locus YBR279W, strain paf1, stronger effect = lower value 1.01 | locus YCL011C, strain gbp2, stronger effect = lower value 1.02 | locus YCL016C, strain dcc1, stronger effect = lower value 1.02 | locus YCL029C, strain bik1, stronger effect = lower value 1.02 | locus YCL061C, strain MRC1, stronger effect = lower value 0.987 | locus YCL069W, strain vba3, stronger effect = lower value 1.03 | locus YCR088W, strain abp1, stronger effect = lower value 1.02 | locus YDL005C, strain med2, stronger effect = lower value 1.02 | locus YDL035C, strain GPR1, stronger effect = lower value 1.06 | locus YDL040C, strain nat1, stronger effect = lower value 1.02 | locus YDL074C, strain BRE1, stronger effect = lower value 1.05 | locus YDL101C, strain DUN1, stronger effect = lower value 1.01 | locus YDL185W, strain tfp1, stronger effect = lower value 1.02 | locus YDL192W, strain arf1, stronger effect = lower value 1.04 | locus YDR001C, strain nth1, stronger effect = lower value 1.02 | locus YDR069C, strain doa4, stronger effect = lower value 1.03 | locus YDR101C, strain arx1, stronger effect = lower value 1.03 | locus YDR137W, strain rgp1, stronger effect = lower value 0.892 | locus YDR159W, strain sac3, stronger effect = lower value 1.02 | locus YDR162C, strain NBP2, stronger effect = lower value 1.01 | locus YDR195W, strain ref2 1.06 | locus YDR297W, strain sur2, stronger effect = lower value 1.02 | locus YDR318W, strain mcm21, stronger effect = lower value 1.01 | locus YDR334W, strain swr1, stronger effect = lower value 1.02 | locus YDR335W, strain msn5, stronger effect = lower value 1.03 | locus YDR388W, stronger effect = lower value 1.02 | locus YDR392W, strain spt3, stronger effect = lower value 0.813 | locus YDR502C, strain sam2, stronger effect = lower value 1.01 | locus YEL003W, strain gim4, stronger effect = lower value 1.03 | locus YEL037C, strain rad23, stronger effect = lower value 1.01 | locus YEL061C, strain CIN8 (second series), stronger effect = lower value 1.03 | locus YEL061C, strain CIN8, stronger effect = lower value 1.04 | locus YER015W, strain faa2, stronger effect = lower value 1.04 | locus YER016W, strain bim1, stronger effect = lower value 1.03 | locus YER110C, stronger effect = lower value 1 | locus YER111C, strain swi4, stronger effect = lower value 1.02 | locus YER155C, strain BEM2 (second series), stronger effect = lower value 1.03 | locus YER155C, strain BEM2, stronger effect = lower value 0.993 | locus YER167W, strain BCK2, stronger effect = lower value 1.01 | locus YFR010W, strain ubp6, stronger effect = lower value 1.03 | locus YGL078C, strain dbp3, stronger effect = lower value 1.01 | locus YGL086W, strain mad1, stronger effect = lower value 0.999 | locus YGL167C, strain pmr1, stronger effect = lower value 1.03 | locus YGL173C, strain kem1, stronger effect = lower value 1.04 | locus YGL227W, strain vid30, stronger effect = lower value 1.03 | locus YGL240W, strain doc1, stronger effect = lower value 1.03 | locus YGL248W, strain PDE1, stronger effect = lower value 1.02 | locus YGL253W, strain hxk2, stronger effect = lower value 1.04 | locus YGR078C, strain PAC10, stronger effect = lower value 1.05 | locus YGR135W, strain pre9, stronger effect = lower value 1.02 | locus YGR252W, strain gcn5, stronger effect = lower value 0.994 | locus YHR013C, strain ard1, stronger effect = lower value 1.14 | locus YHR027C, strain rpn1, stronger effect = lower value 1.03 | locus YHR030C, strain SLT2, stronger effect = lower value 1.02 and 1.03 | locus YHR079C, strain IRE1 (second series), stronger effect = lower value 0.997 | locus YHR079C, strain IRE1, stronger effect = lower value 1.02 | locus YHR094C, strain hxt1, stronger effect = lower value 1.01 | locus YHR129C, strain ARP1, stronger effect = lower value 1.04 | locus YHR142W, strain chs7, stronger effect = lower value 1.01 | locus YHR200W, strain rpn10, stronger effect = lower value 1.01 | locus YIL066C, strain RNR3, stronger effect = lower value 1.01 | locus YIL073C, strain SPO22, stronger effect = lower value 1.1 | locus YIL125W, strain kgd1, stronger effect = lower value 0.995 | locus YIR030C, strain dcg1, stronger effect = lower value 0.998 | locus YJL092W, strain hpr5, stronger effect = lower value 1.03 | locus YJL095W, strain BCK1 (second series), stronger effect = lower value 1.02 | locus YJL095W, strain BCK1, stronger effect = lower value 1.04 and 1.05 | locus YJL115W, strain asf1, stronger effect = lower value 1.03 | locus YJL129C, strain trk1, stronger effect = lower value 0.953 | locus YJL134W, strain LCB3, stronger effect = lower value 1.02 | locus YJL154C, strain vps35, stronger effect = lower value 1.03 | locus YJL164C, strain tpk1, stronger effect = lower value 1 | locus YJL166W, strain qcr8, stronger effect = lower value 1.03 | locus YJL168C, strain set2, stronger effect = lower value 1 | locus YJL187C, strain SWE1 (second series), stronger effect = lower value 1 | locus YJL187C, strain SWE1, stronger effect = lower value 1.04 | locus YJR066W, strain TOR1, stronger effect = lower value 0.982 | locus YKL009W, strain mrt4, stronger effect = lower value 1.04 | locus YKL068W, stronger effect = lower value 0.999 | locus YKL085W, strain MDH1 (second series), stronger effect = lower value 0.999 | locus YKL085W, strain MDH1, stronger effect = lower value 0.999 | locus YKL160W, strain elf1, stronger effect = lower value 1.02 | locus YKL190W, strain CNB1, stronger effect = lower value 1.04 | locus YKR001C, strain vps1, stronger effect = lower value 0.934 | locus YKR026C, strain gcn3, stronger effect = lower value 1 | locus YKR091W, strain srl3, stronger effect = lower value 1.02 | locus YLL001W, strain dnm1, stronger effect = lower value 1.03 | locus YLL026W, stronger effect = lower value 1.03 | locus YLL041C, strain sdh2, stronger effect = lower value 1.02 | locus YLR027C, strain aat2, stronger effect = lower value 1.02 | locus YLR039C, strain RIC1, stronger effect = lower value 0.846 | locus YLR058C, strain SHM2, stronger effect = lower value 1 | locus YLR102C, strain apc9, stronger effect = lower value 1.01 | locus YLR113W, strain HOG1, stronger effect = lower value 0.988 | locus YLR221C, strain rsa3, stronger effect = lower value 1.01 | locus YLR258W, strain gsy2, stronger effect = lower value 1.03 | locus YLR262C, strain YPT6 (second series), stronger effect = lower value 0.91 | locus YLR268W, strain sec22, stronger effect = lower value 1.05 | locus YLR320W, strain mms22, stronger effect = lower value 1.02 | locus YLR330W, strain CHS5, stronger effect = lower value 1.01 | locus YLR342W, strain FKS1, stronger effect = lower value 1.02 | locus YLR357W, strain rsc2, stronger effect = lower value 1.02 | locus YLR370C, strain arc18, stronger effect = lower value 1.02 | locus YLR371W, strain rom2, stronger effect = lower value 1.04 | locus YLR384C, strain iki3, stronger effect = lower value 1.02 | locus YLR418C, strain cdc73, stronger effect = lower value 1.01 | locus YML016C, strain PPZ1, stronger effect = lower value 1.01 | locus YML032C, strain rad52, stronger effect = lower value 1 | locus YML120C, strain ndi1, stronger effect = lower value 1.01 | locus YML124C, strain tub3, stronger effect = lower value 1.01 | locus YMR058W, strain fet3, stronger effect = lower value 1.03 | locus YMR078C, strain ctf18, stronger effect = lower value 1.01 | locus YMR125W, strain sto1, stronger effect = lower value 1.03 | locus YMR129W, stronger effect = lower value 1.02 | locus YMR205C, strain PFK2, stronger effect = lower value 0.993 | locus YMR223W, strain ubp8, stronger effect = lower value 1.02 | locus YMR231W, strain pep5, stronger effect = lower value 1.02 | locus YMR263W, strain SAP30, stronger effect = lower value 1.03 | locus YMR307W, strain GAS1, stronger effect = lower value 1.08 | locus YNL067W, strain RPL9B, stronger effect = lower value 1.04 | locus YNL071W, strain lat1, stronger effect = lower value 1.01 | locus YNL153C, strain GIM3, stronger effect = lower value 1.04 | locus YNL183C, strain NPR1, stronger effect = lower value 0.974 | locus YNL209W, strain ssb2, stronger effect = lower value 1.03 | locus YNL233W, strain BNI4, stronger effect = lower value 0.984 | locus YNL248C, strain rpa49, stronger effect = lower value 1.05 | locus YNL250W, strain rad50, stronger effect = lower value 0.961 | locus YNL271C, strain bni1, stronger effect = lower value 1.01 | locus YNL298W, strain CLA4, stronger effect = lower value 1.01 | locus YNL307C, strain MCK1, stronger effect = lower value 0.999 | locus YNL322C, strain KRE1 (second series), stronger effect = lower value 1.01 | locus YNL322C, strain KRE1, stronger effect = lower value 1.02 | locus YNR049C, strain mso1, stronger effect = lower value 1.04 | locus YNR052C, strain pop2, stronger effect = lower value 1.03 | locus YOL012C, strain htz1 1.26 | locus YOL147C, strain pex11, stronger effect = lower value 1 | locus YOR001W, strain rrp6, stronger effect = lower value 1.04 | locus YOR061W, strain CKA2, stronger effect = lower value 1.02 | locus YOR069W, strain VPS5, stronger effect = lower value 1.01 | locus YOR070C, strain gyp1, stronger effect = lower value 1.02 | locus YOR080W, strain dia2, stronger effect = lower value 1.04 | locus YOR083W, strain WHI5, stronger effect = lower value 1.02 | locus YOR106W, strain vam3, stronger effect = lower value 1.05 | locus YOR136W, strain idh2, stronger effect = lower value 1.03 | locus YOR144C, strain elg1, stronger effect = lower value 1.01 | locus YOR184W, strain ser1, stronger effect = lower value 1.05 | locus YOR231W, strain MKK1, stronger effect = lower value 1.04 | locus YOR265W, strain rbl2, stronger effect = lower value 1.02 | locus YOR270C, strain vph1, stronger effect = lower value 1.06 | locus YOR290C, strain snf2, stronger effect = lower value 1 | locus YOR316C, strain cot1, stronger effect = lower value 0.992 | locus YPL051W, strain arl3, stronger effect = lower value 1.01 | locus YPL078C, strain atp4, stronger effect = lower value 1.03 | locus YPL106C, strain sse1, stronger effect = lower value 1.1 | locus YPL240C, strain hsp82, stronger effect = lower value 1.02 | locus YPL256C, strain CLN2, stronger effect = lower value 1.03 | locus YPR119W, strain clb2, stronger effect = lower value 1.01 | locus YPR141C, strain kar3, stronger effect = lower value 1 | locus YPR163C, strain tif3, stronger effect = lower value 0.997 | locus YPR167C, strain met16, stronger effect = lower value 1.01 | strain wtn01, stronger effect = lower value 1.01
